# Hit rate of the full screen: of about 320,000 compounds, about 22,000 (6.9%) were called active. Inconclusive results (about 27%) are left out. Shown is part of a subset that was picked to be rich in actives. Unmarked numbers belong to inactive results. Calls come from the whole dose curve; as a rule, active = well fitted inhibition curve with a large enough effect; inconclusive = small, poorly fitted or top-dose-only effect, or another doubt; inactive = no such curve, though single readings can be large or run the other way.
# Assay: Primary qHTS for delayed death inhibitors of the malarial parasite plastid, 96 hour incubation
# Details: P. falciparum luciferase reporter growth; series mostly up to 28.7 µM; activity change, negative = inhibition: at the top concentration
# In short: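 Luminescence readout: decreased luciferase signal marks inhibited growth of reporter-expressing P. falciparum in infected red cells (2% hematocrit, 0.05% parasitemia final), exposed to compound two generations (96 h, 37 C, 5% CO2).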
# % is set by controls: 0 for no effect and ±100 for the full control effect; potency is the fitted concentration of half-maximal effect.
Structure (SMILES),"activity change, negative = inhibition",Potency
CC(C)(c1ccccc1)c1ccc(OCCN)cc1,27.9%,–
Cc1cccn2c(=O)c3cc(C(=O)NCC4CCCO4)c(=N)n(Cc4ccc(F)cc4)c3nc12 (stereo not drawn),–,9.28 µM (active)
CN(Cc1c(F)cccc1Cl)C(=O)CNC(=O)c1ccc2c(c1)OCO2,20.4%,–
Clc1nc(NC2CCCC2)nc(N2CCOCC2)n1,–,11.7 µM (active)
O=C(COC(=O)c1ccc(O)cc1O)NNC(=O)c1cccs1,-15.8%,–
O=C(c1cccnc1)N1CCN(S(=O)(=O)c2cccs2)CC1,9.61%,–
CN(C)S(=O)(=O)c1cccc(NC(=O)COC(=O)/C=C/c2cccs2)c1,55.6%,–
Cc1ccc(C(=O)NC(=S)NCCN2CCOCC2)cc1,61.8%,–
CCCCn1c(N)c(N(CCC(C)C)C(=O)c2ccc([N+](=O)[O-])o2)c(=O)[nH]c1=O,-27.6%,–
CCOC(=O)N1CCN(C(=O)c2ccc3c(=O)n(CCc4ccc(OC)c(OC)c4)c(=O)[nH]c3c2)CC1,–,2.62 µM (active)
Cc1ccc(S(=O)(=O)NNC(=O)/C=C/c2cccc(F)c2)cc1,1.02%,–
COc1cccc(-c2coc3cc4oc(=O)c(CC(=O)O)c(C)c4cc23)c1,-4.33%,–
COc1ccc(NC(=O)CCN2CCCC2)c(OC)c1,-23.8%,–
COc1ccc(C)cc1NC(=S)N1CCOCC1,–,10.4 µM (active)
Cc1ccc(C(=O)O/N=C(\N)c2ccccn2)cc1Cl,11.2%,–
O=C(COC(=O)c1ccc[nH]c1=O)Nc1ccc2c(c1)OC(F)(F)O2,6.84%,–
CCOc1ccc(S(=O)(=O)Nc2ccc(C(=O)NCCCN3CCCC3=O)cc2)cc1,-11.4%,–
CCCCN(C(=O)C1CCC1)c1c(N)n(Cc2ccccc2)c(=O)[nH]c1=O,-5.05%,–
COc1cc(C(C(=O)NC2CCCC2)N(C(=O)c2ccco2)c2ccccc2C(C)=O)cc(OC)c1OC (stereo not drawn),-73.6%,–
O=C(CNC(=O)c1cccnc1)N/N=C/c1cc(Br)c(O)c(Br)c1,45%,–
O=[N+]([O-])c1ccc(Sc2n[nH]c(-c3ccco3)n2)nc1,219%,–
CCOC(=O)CC1(NC(=O)c2cc(COc3cncc(Cl)c3)on2)CCCCC1,-28.6%,–
Cc1ccnc(NS(=O)(=O)c2ccc(NC(=O)c3oc4ccc(F)cc4c3C)cc2)n1,2.11%,–
COc1ccc(S(=O)(=O)N(C)CC(=O)N2CCCC2)cc1,-10.3%,–
O=C(CN1CCCCC1)NC(=O)Nc1ccccc1F,34.5%,–
CC(C)(CNC(=O)c1ccc(Cl)c(S(=O)(=O)N2CCc3ccccc3C2)c1)N1CCOCC1,–,7.38 µM (active)

Structure (SMILES),"activity change, negative = inhibition",Potency
CCOC(=O)c1c(NC(=O)CN2C(=O)NC3(CCC(C)CC3)C2=O)sc(C)c1CC (stereo not drawn),0%,–
CCCCNC(=O)c1ccc(-n2c(=S)[nH]c3ccccc3c2=O)cc1,49.1%,–
O=C(NCc1ccco1)C1CCCN(S(=O)(=O)c2ccccc2)C1 (stereo not drawn),-64.2%,–
CCOc1ccc(NC(=O)Nc2ccc(N(C)C(C)=O)cc2)cc1,–,16.5 µM (active)
COc1ccc(-c2nnc(SCC(=O)c3ccco3)n2-c2ccccc2)cc1,-2.46%,–
Cc1nc([N+](=O)[O-])c(NCCCO)n1Cc1ccccc1,39.3%,–
Cc1cccc(-n2cc(CN3CCN(C(=O)c4ncn[nH]4)CC3)c(-c3cccc(F)c3)n2)c1,16.2%,–
COc1ccc(/C=C2\SC(=O)N(CCC(=O)NC3CCS(=O)(=O)C3)C2=O)cc1 (stereo not drawn),7.41%,–
CCOC(=O)c1ccccc1NC(=O)CSc1nc2ccccc2c(=O)[nH]1,-0.129%,–
Cc1ccc(C(=O)N2CC(=O)Nc3ccccc32)o1,7.15%,–
Cc1cc(C(=O)N/N=C/c2ccccn2)c2ccccc2n1,-1.75%,–
Cc1ccc(S(=O)(=O)NCCC(=O)NNC(=O)C2COc3ccccc3O2)cc1 (stereo not drawn),-4.98%,–
COc1ccc(C2Nc3ccccc3C(=O)N2Cc2ccccc2)cc1Cn1nnc2ccccc21 (stereo not drawn),–,3.29 µM (active)
CC(=O)NS(=O)(=O)c1ccc(N/C(N)=N/c2nc(C)cc(C)n2)cc1,-8.97%,–
CC(C)N(Cc1nnc(-c2ccc(Cl)cc2)o1)C(=O)C1=COCCO1,-0.891%,–
CC(C)(c1ccccc1)c1ccc(OCCN2CCCC2)cc1,109%,–
COc1cc(N2C(=O)CSC2=S)cc(OC)c1OC,8.02%,–
O=C(O)Cc1sc(-c2ccc(C(=O)O)cc2)nc1-c1ccccc1,3.9%,–
O=C(/C=C/c1ccc(F)cc1)NC(=S)NNC(=O)c1cccnc1,41%,–
CCCn1c(CCNc2nc(-c3ccc(OC)cc3)cs2)nc2ccccc21,–,11.7 µM (active)
Cc1ccccc1C1CC(c2cccs2)=NN1S(C)(=O)=O (stereo not drawn),-23.6%,–
CC1CCCCC1NC(=O)CSc1nnc(-c2ccncc2)n1CCCN(C)C (stereo not drawn),6.86%,–
CCCNC(=O)N1CCC(c2ccc3c(c2)OCO3)CC1,29.2%,–
Cc1ccc(C(=O)CCC(=O)N(C)CC(=O)Nc2c(Cl)cccc2Cl)cc1,21.6%,–
Cc1ccc(S(=O)(=O)Nc2nc(CN3CCOCC3)nc3sc(C)c(C)c23)cc1,1.88%,–
O=C(Cn1cc(C(=O)C2CC2)c2ccccc21)Nc1ccccc1Cl,15.4%,–

Structure (SMILES),"activity change, negative = inhibition",Potency
Cc1nn2c(=O)cc(COC(=O)c3ccc(NC(=O)C(C)(C)C)cc3)nc2s1,-3.18%,–
Nc1ncc(CN2CCCC(C(=O)Nc3ccc(-c4ccco4)cc3)C2)cn1 (stereo not drawn),58.2%,–
Cc1cccc(N2CCN(C(=O)CCS(=O)(=O)c3ccc4c(c3)NC(=O)C(C)S4)CC2)c1C (stereo not drawn),9.12%,–
O=C(COC(=O)Cn1[nH]c(=O)c2ccccc2c1=O)Nc1c(Cl)cccc1C(F)(F)F,34.6%,–
COc1ccccc1NC(=O)COC(=O)Cc1ccc(S(=O)(=O)N2CCCCC2)s1,-13.1%,–
NS(=O)(=O)c1ccc(CCNc2nc(C(F)(F)F)nc3ccccc23)cc1,2.6%,–
COc1ccccc1N1CCN(C(=O)C2Cc3ccccc3CN2C(=O)c2ccco2)CC1 (stereo not drawn),-15.4%,–
CCN(CC)CCC(c1cc(OC)c(OC)c(OC)c1)c1c(OC)cc(OC)c2c(-c3ccccc3)cc(=O)oc12 (stereo not drawn),–,2.94 µM (active)
COC(=O)c1ccc(CSc2nnc(NC(C)C)s2)cc1,-3.42%,–
CC(C)COC(=O)C1C2C=CC3(CN(C(C)c4ccc(Br)cc4)C(=O)C13)O2 (stereo not drawn),–,6.57 µM (active)
O=C(Nc1cccc([N+](=O)[O-])c1)Nn1cnnc1,-1.29%,–
CC(=O)Nc1ccc(SC[C@H](Cc2ccccc2)N2CC[C@@H](C)CCC2=O)cc1,–,3.29 µM (active)
CCc1cccc(C)c1NS(=O)(=O)c1c(C)nc2sccn2c1=O,0.376%,–
O=C(C1CC1)N1N=C(c2ccc(Br)cc2)CC1(O)C(F)(F)F (stereo not drawn),-6.38%,–
Fc1cc(F)c2nc(N3CCOCC3)sc2c1,–,3.7 µM (active)
Cc1cc(C)cc(Oc2nc3c(C)cccn3c(=O)c2/C=C(\C#N)C(=O)NC2CCS(=O)(=O)C2)c1 (stereo not drawn),–,11.7 µM (active)
COc1ccc(/C=C(\C#N)C(=O)NCCCn2ccnc2)cc1,-13.6%,–
COc1ccc(NC(=O)CN(C)C(=O)c2ccc(NC3CC3)c([N+](=O)[O-])c2)cc1,-25.4%,–
CC(C)Cn1c(CN(Cc2ccccc2)Cc2ccccc2)nc2c1c(=O)n(C)c(=O)n2C,-10.2%,–
C[C@@H]1CC[C@@]2(OC1)O[C@H]1C[C@H]3[C@@H]4CC=C5C[C@@H](O)[C@H](O)C[C@]5(C)C4CC[C@]3(C)[C@H]1[C@@H]2C (stereo partly drawn),18.3%,–
CCc1c(C)[nH]c(=S)c(C#N)c1C,–,3.29 µM (active)
COc1ccc(C(=O)N2CCC(C(=O)Nc3ccc(C)cc3)CC2)cc1,-19.5%,–
CC1(C)Cc2cccc(OCC(=O)N3CCN(c4ccc([N+](=O)[O-])cc4)CC3)c2O1,–,5.22 µM (active)
CCOc1ccccc1NS(=O)(=O)c1cc2c3c(c1)C(C)C(=O)N3CCC2 (stereo not drawn),35.1%,–
COc1ccc(C(=O)N2CCCN(C)CC2)c(OC)c1,-15.6%,–
CN(Cc1ccccc1)S(=O)(=O)c1nnc(NC(=O)c2ccccc2F)s1,94.1%,–

Structure (SMILES),"activity change, negative = inhibition",Potency
O=C(NCc1ccncc1)c1cccc(NS(=O)(=O)c2ccc(F)c(F)c2)c1,-14.9%,–
CCC(C)Sc1nc(C)nc2c1c(=O)n(C)c(=O)n2C (stereo not drawn),–,10.4 µM (active)
COc1ccc(CCNC(=O)COC(=O)C2CC2C)cc1 (stereo not drawn),-20.6%,–
Cc1[nH]c2ccccc2c1C(=O)C(C)Sc1nnc(C2CC2)o1 (stereo not drawn),–,4.15 µM (active)
O=C(Cc1cccs1)N/N=C/c1ccc(OCc2ccccc2)cc1,–,11.7 µM (active)
COc1cc(OC)cc(-c2c(-c3ccc(F)cc3)c3cc(-c4ccc5cc[nH]c5c4)ccc3n2C)c1,–,5.22 µM (active)
O=C(CN1CCN(c2ccccn2)CC1)NC1CCCCC1,0%,–
CCOc1cc(N2CCOCC2)c(OCC)cc1NC(=O)COC(=O)[C@H](Cc1c[nH]c2ccccc12)NC(C)=O,7.96%,–
Cc1cccc(C)c1N1C(=O)CN(Cc2ccccc2)C1=S,23%,–
CC1C(=O)NC(=O)C1c1ccccc1 (stereo not drawn),130%,–
Cc1ccc(NC(=O)NCC(c2cccnc2)N2CCOCC2)cc1 (stereo not drawn),11.9%,–
CCOc1ccc(-c2nc(C)sc2CC(=O)O)cc1,-1.13%,–
Cc1ccc2[nH]c(=O)c(CN(CC3COCCO3)C(=O)Nc3ccccc3C)cc2c1 (stereo not drawn),–,0.465 µM (active)
Cc1nn(-c2ccccc2)c(=O)c2noc(C)c12,24.6%,–
Cc1cc(=O)oc2cc(OCCC[n+]3ccccc3)ccc12,–,4.65 µM (active)
N#CCCN(C(=O)COC(=O)C1CCN(c2ccc(C(F)(F)F)cn2)CC1)c1ccc(F)cc1,5.52%,–
O=C(CSc1cccc[n+]1[O-])NCCCc1ccccc1,23.3%,–
CCOC(=O)C1(CCOc2ccccc2)CCN(Cc2cc(OC)cc(OC)c2)CC1,0.22%,–
Cc1nn(-c2ccccc2)c2c1C(c1ccc(F)cc1)C(C#N)=C(N)O2 (stereo not drawn),52.7%,–
CSCCC(=O)N1CCCC(CNC(=O)c2ccccc2Cl)C1 (stereo not drawn),0%,–
Cc1nn(C)c(Cl)c1CN1CCC(Oc2ccc(C(=O)N3CCCC3)cc2)CC1,50%,–
O=C(/C=C/c1ccccc1[N+](=O)[O-])OCC(=O)N1CCCC1,4.58%,–
COc1ccccc1N1CCN(S(=O)(=O)c2ccc(Cl)cc2)CC1,-24.6%,–
C=CCn1c(=O)c(C(=O)NCc2ccc3c(c2)OCO3)c(O)c2ccccc21,-16.3%,–
Cc1ccc(C2Nc3ccccc3C(=O)N2CCN2CCNC2=O)cc1 (stereo not drawn),-0.318%,–
